# Among all 5,500 compounds or so, about 2,000 (36%) were called active. Roughly 18% stayed inconclusive and do not appear here. Some of the results follow. A number with no mark means an inactive call. Cut-off read from the data, not from the text of the source: active = normalized growth mostly below about 0.91 (no sharp cut-off); inconclusive = no clear call, values can overlap the other calls; inactive = mostly above about 0.92.
# Assay: chemical genetic growth profiling, strain panel (AID 1159580);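 note: tested at 20 µM; growth read once vehicle control cultures reached saturation at 30 °C; 1 = growth at the plate median or of vehicle wells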
# Conditions: growth OD
smiles,measurement,setting,value
C=CCCCCCCCCCCCC(O)CC(O)COC(C)=O (stereo not drawn) (tested in a mixture with another compound),normalized growth,"S. cerevisiae deletion strains, locus YJL164C, strain tpk1, stronger effect = lower value",0.832 (active)
same,normalized growth,"S. cerevisiae deletion strains, locus YJL166W, strain qcr8, stronger effect = lower value",0.836 (active)
same,normalized growth,"S. cerevisiae deletion strains, locus YJL168C, strain set2, stronger effect = lower value",0.992
same,normalized growth,"S. cerevisiae deletion strains, locus YJL187C, strain SWE1 (second series), stronger effect = lower value",0.967
same,normalized growth,"S. cerevisiae deletion strains, locus YJL187C, strain SWE1, stronger effect = lower value",0.961
same,normalized growth,"S. cerevisiae deletion strains, locus YKL009W, strain mrt4, stronger effect = lower value",0.864 (active)
same,normalized growth,"S. cerevisiae deletion strains, locus YKL068W, stronger effect = lower value",1.01
same,normalized growth,"S. cerevisiae deletion strains, locus YKL085W, strain MDH1 (second series), stronger effect = lower value",0.943
same,normalized growth,"S. cerevisiae deletion strains, locus YKL085W, strain MDH1, stronger effect = lower value",0.943
same,normalized growth,"S. cerevisiae deletion strains, locus YKL160W, strain elf1, stronger effect = lower value",0.923
same,normalized growth,"S. cerevisiae deletion strains, locus YKR001C, strain vps1, stronger effect = lower value",0.817 (active)
same,normalized growth,"S. cerevisiae deletion strains, locus YKR026C, strain gcn3, stronger effect = lower value",0.974
same,normalized growth,"S. cerevisiae deletion strains, locus YKR091W, strain srl3, stronger effect = lower value",0.975
same,normalized growth,"S. cerevisiae deletion strains, locus YLL001W, strain dnm1, stronger effect = lower value",0.908
same,normalized growth,"S. cerevisiae deletion strains, locus YLL026W, stronger effect = lower value",0.968
same,normalized growth,"S. cerevisiae deletion strains, locus YLL041C, strain sdh2, stronger effect = lower value",0.973
same,normalized growth,"S. cerevisiae deletion strains, locus YLR027C, strain aat2, stronger effect = lower value",0.921 (active)
same,normalized growth,"S. cerevisiae deletion strains, locus YLR039C, strain RIC1, stronger effect = lower value",1.13
same,normalized growth,"S. cerevisiae deletion strains, locus YLR058C, strain SHM2, stronger effect = lower value",0.947
same,normalized growth,"S. cerevisiae deletion strains, locus YLR102C, strain apc9, stronger effect = lower value",0.978
same,normalized growth,"S. cerevisiae deletion strains, locus YLR221C, strain rsa3, stronger effect = lower value",0.806 (active)
same,normalized growth,"S. cerevisiae deletion strains, locus YLR258W, strain gsy2, stronger effect = lower value",0.906 (active)
same,normalized growth,"S. cerevisiae deletion strains, locus YLR262C, strain YPT6 (second series), stronger effect = lower value",0.823 (active)
same,normalized growth,"S. cerevisiae deletion strains, locus YLR268W, strain sec22, stronger effect = lower value",0.975
same,normalized growth,"S. cerevisiae deletion strains, locus YLR320W, strain mms22, stronger effect = lower value",0.823 (active)
same,normalized growth,"S. cerevisiae deletion strains, locus YLR342W, strain FKS1 (second series), stronger effect = lower value",0.824
same,normalized growth,"S. cerevisiae deletion strains, locus YLR342W, strain FKS1, stronger effect = lower value",0.932
same,normalized growth,"S. cerevisiae deletion strains, locus YLR357W, strain rsc2, stronger effect = lower value",1.02
same,normalized growth,"S. cerevisiae deletion strains, locus YLR370C, strain arc18, stronger effect = lower value",0.975
same,normalized growth,"S. cerevisiae deletion strains, locus YLR371W, strain rom2, stronger effect = lower value",0.874 (active)
same,normalized growth,"S. cerevisiae deletion strains, locus YLR384C, strain iki3, stronger effect = lower value",0.97
same,normalized growth,"S. cerevisiae deletion strains, locus YLR418C, strain cdc73, stronger effect = lower value",0.684 (active)
same,normalized growth,"S. cerevisiae deletion strains, locus YML016C, strain PPZ1, stronger effect = lower value",1.01
same,normalized growth,"S. cerevisiae deletion strains, locus YML032C, strain rad52, stronger effect = lower value",0.88 (active)
same,normalized growth,"S. cerevisiae deletion strains, locus YML120C, strain ndi1, stronger effect = lower value",0.899 (active)
same,normalized growth,"S. cerevisiae deletion strains, locus YML124C, strain tub3, stronger effect = lower value",0.997
same,normalized growth,"S. cerevisiae deletion strains, locus YMR058W, strain fet3, stronger effect = lower value",0.953
same,normalized growth,"S. cerevisiae deletion strains, locus YMR078C, strain ctf18, stronger effect = lower value",0.981
same,normalized growth,"S. cerevisiae deletion strains, locus YMR125W, strain sto1, stronger effect = lower value",0.942
same,normalized growth,"S. cerevisiae deletion strains, locus YMR129W, stronger effect = lower value",0.978
same,normalized growth,"S. cerevisiae deletion strains, locus YMR205C, strain PFK2, stronger effect = lower value",0.826 (active)
same,normalized growth,"S. cerevisiae deletion strains, locus YMR223W, strain ubp8, stronger effect = lower value",0.928
same,normalized growth,"S. cerevisiae deletion strains, locus YMR231W, strain pep5, stronger effect = lower value",0.966
same,normalized growth,"S. cerevisiae deletion strains, locus YMR307W, strain GAS1, stronger effect = lower value",0.869
same,normalized growth,"S. cerevisiae deletion strains, locus YNL067W, strain RPL9B, stronger effect = lower value",0.995
same,normalized growth,"S. cerevisiae deletion strains, locus YNL071W, strain lat1, stronger effect = lower value",0.762 (active)
same,normalized growth,"S. cerevisiae deletion strains, locus YNL209W, strain ssb2, stronger effect = lower value",0.965
same,normalized growth,"S. cerevisiae deletion strains, locus YNL233W, strain BNI4, stronger effect = lower value",0.845 (active)
same,normalized growth,"S. cerevisiae deletion strains, locus YNL248C, strain rpa49, stronger effect = lower value",0.99
same,normalized growth,"S. cerevisiae deletion strains, locus YNL250W, strain rad50, stronger effect = lower value",1.01
same,normalized growth,"S. cerevisiae deletion strains, locus YNL271C, strain bni1, stronger effect = lower value",0.947
same,normalized growth,"S. cerevisiae deletion strains, locus YNL298W, strain CLA4, stronger effect = lower value",0.824 (active)
same,normalized growth,"S. cerevisiae deletion strains, locus YNL307C, strain MCK1, stronger effect = lower value",0.56 (active)
same,normalized growth,"S. cerevisiae deletion strains, locus YNL322C, strain KRE1 (second series), stronger effect = lower value",0.973
same,normalized growth,"S. cerevisiae deletion strains, locus YNR049C, strain mso1, stronger effect = lower value",0.969
same,normalized growth,"S. cerevisiae deletion strains, locus YNR052C, strain pop2, stronger effect = lower value",0.898 (active)
same,normalized growth,"S. cerevisiae deletion strains, locus YOL012C, strain htz1",1.44
same,normalized growth,"S. cerevisiae deletion strains, locus YOL147C, strain pex11, stronger effect = lower value",0.917 (active)
same,normalized growth,"S. cerevisiae deletion strains, locus YOR001W, strain rrp6, stronger effect = lower value",0.943
same,normalized growth,"S. cerevisiae deletion strains, locus YOR061W, strain CKA2, stronger effect = lower value",0.672 (active)
same,normalized growth,"S. cerevisiae deletion strains, locus YOR069W, strain VPS5, stronger effect = lower value",0.989
same,normalized growth,"S. cerevisiae deletion strains, locus YOR070C, strain gyp1, stronger effect = lower value",0.935
same,normalized growth,"S. cerevisiae deletion strains, locus YOR080W, strain dia2, stronger effect = lower value",0.978
same,normalized growth,"S. cerevisiae deletion strains, locus YOR083W, strain WHI5, stronger effect = lower value",0.873 (active)
same,normalized growth,"S. cerevisiae deletion strains, locus YOR106W, strain vam3, stronger effect = lower value",0.875
same,normalized growth,"S. cerevisiae deletion strains, locus YOR136W, strain idh2, stronger effect = lower value",0.973
same,normalized growth,"S. cerevisiae deletion strains, locus YOR144C, strain elg1, stronger effect = lower value",0.944
same,normalized growth,"S. cerevisiae deletion strains, locus YOR184W, strain ser1, stronger effect = lower value",0.446 (active)
same,normalized growth,"S. cerevisiae deletion strains, locus YOR265W, strain rbl2, stronger effect = lower value",0.937
same,normalized growth,"S. cerevisiae deletion strains, locus YOR270C, strain vph1, stronger effect = lower value",0.699 (active)
same,normalized growth,"S. cerevisiae deletion strains, locus YOR290C, strain snf2, stronger effect = lower value",0.917
same,normalized growth,"S. cerevisiae deletion strains, locus YOR316C, strain cot1, stronger effect = lower value",0.984
same,normalized growth,"S. cerevisiae deletion strains, locus YPL051W, strain arl3, stronger effect = lower value",0.88 (active)
same,normalized growth,"S. cerevisiae deletion strains, locus YPL078C, strain atp4, stronger effect = lower value",0.882 (active)
same,normalized growth,"S. cerevisiae deletion strains, locus YPL106C, strain sse1, stronger effect = lower value",1.06
same,normalized growth,"S. cerevisiae deletion strains, locus YPL240C, strain hsp82, stronger effect = lower value",0.958
same,normalized growth,"S. cerevisiae deletion strains, locus YPL241C, strain CIN2, stronger effect = lower value",1
same,normalized growth,"S. cerevisiae deletion strains, locus YPR119W, strain clb2, stronger effect = lower value",0.982
same,normalized growth,"S. cerevisiae deletion strains, locus YPR141C, strain kar3, stronger effect = lower value",1.01
same,normalized growth,"S. cerevisiae deletion strains, locus YPR163C, strain tif3, stronger effect = lower value",0.898 (active)
same,normalized growth,"S. cerevisiae deletion strains, locus YPR167C, strain met16, stronger effect = lower value",0.905 (active)
same,normalized growth,"S. cerevisiae deletion strains, strain wtn01, stronger effect = lower value",0.866 (active)
same,normalized growth,"S. cerevisiae strains, strain wild type, stronger effect = lower value",0.796 (active)

# From PubChem BioAssay AID1159580 (chemical genetic matrix, 2015)
